# Shown are actives, neighbours in structure and some others; about 21% of the full set was active somewhere.
# MRP-1 activ – H69AR viability gain despite doxorubicin, primary screen, MRP-1 activator project, H69AR cells, CellTiter-Glo. AID 799, 2007. viability rescue. viability increase, % at 10 µM. 140,000 compounds, 0.61% hits;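 active = viability gain under doxorubicin at or above a set limit, the compound median plus 3 SD, cut at about 4.7% in these data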;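 also: MRP-1 overexpressing cells given doxorubicin 25 µM after compound pretreatment; 18-22 h compound pretreatment then 72 h with doxorubicin before readout; 0% = doxorubicin-only wells and 100% = vehicle-treated cells without doxorubicin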
# MRP reversal – reversal of MRP1-mediated doxorubicin resistance, primary screen, H69AR cells, doxorubicin co-treatment; H69AR cells + 2 uM doxorubicin, CellTiter-Glo, 72 h; differential viability (reversal), % at 10 µM; 85,000 compounds, 0.04% hits; AID 602, 2007;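 active = viability drop by adding the cancer drug above about 55%, with treated viability meeting a 40% cutoff, limit read from the data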;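 also: viability without doxorubicin minus viability with 2 µM doxorubicin for each compound; larger differential means the compound sensitizes cells more to doxorubicin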
# CYP2C9 inhib – blockers of cytochrome P450 2C9 activity – biochemical, luminescence, ADME assay, primary screen. P11712. CYP2C9 Supersomes, luciferin-H conversion. inhibition, % at 5 µM. 96,000 compounds, 20% hits. AID 777, 2007;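 active = blocking of liver enzyme CYP2C9 beyond about 50% at 5 µM, limit read from the data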
# Target sequence (P11712 whole entry, looked up): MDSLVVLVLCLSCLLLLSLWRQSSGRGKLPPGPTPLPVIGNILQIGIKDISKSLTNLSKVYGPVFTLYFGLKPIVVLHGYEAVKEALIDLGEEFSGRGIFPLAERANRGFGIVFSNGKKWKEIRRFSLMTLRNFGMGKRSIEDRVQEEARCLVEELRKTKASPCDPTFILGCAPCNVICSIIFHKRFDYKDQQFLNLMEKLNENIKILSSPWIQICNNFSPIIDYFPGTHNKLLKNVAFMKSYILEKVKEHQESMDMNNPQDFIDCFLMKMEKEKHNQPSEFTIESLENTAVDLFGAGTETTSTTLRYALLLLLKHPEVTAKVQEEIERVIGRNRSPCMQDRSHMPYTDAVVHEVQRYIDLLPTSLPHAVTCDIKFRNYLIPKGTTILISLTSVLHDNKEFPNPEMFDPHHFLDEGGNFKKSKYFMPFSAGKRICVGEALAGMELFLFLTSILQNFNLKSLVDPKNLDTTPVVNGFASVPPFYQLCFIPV
# CYP2C19 act – human CYP2C19 activators, primary screen, biochemical, luminescence | 96,000 tested, under 10 active | Cytochrome P450 2C19 (Homo sapiens), P33261 | activation factor at 5 µM | recombinant CYP2C19, luciferin-H EGE luminescence; hits give high values; 0 = fully inhibited enzyme, 1 = untreated enzyme | AID 1025, 2008;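 active = activation factor of at least 2 at 5 µM in the primary screen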;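 also: 0 = wells with 2.5 mM tranylcypromine and 1 = vehicle-only wells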
# CYP2C19 inh – blockers of cytochrome P450 2C19 activity – biochemical, luminescence, ADME assay, primary screen; AID 778, 2007; P33261; CYP2C19 Supersomes, luciferin-H EGE luminescence, 30 min; inhibition, % at 5 µM; 96,000 compounds, 21% hits;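 active = CYP2C19 inhibition above a set limit at 5 µM in the primary screen, cut at about 50% in these data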;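 also: plate controls were negative control wells for no effect and 2.5 mM tranylcypromine positive control for full effect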
# CYP2C9 activ – human CYP2C9 activators, primary screen, biochemical, luminescence | recombinant CYP2C9, luciferin-H conversion; hits give high values; factor 1 = untreated enzyme, 0 = blocked | activation factor at 5 µM | 96,000 compounds, 1.4% hits | AID 1024, 2008;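 active = activation factor of 2 or more for CYP2C9 at a 5 µM dose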;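 also: 0 = sulfaphenazole-blocked wells and 1 = vehicle-only wells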
# Numbers without * were called inactive; . = no result shown.
SMILES,MRP-1 activ,MRP reversal,CYP2C9 inhib,CYP2C19 act,CYP2C19 inh,CYP2C9 activ
CC(/C=N\NC(=O)c1ccc(C)nc1)=C\c1ccccc1,-0.6,.,.,.,.,.
CCOC(=O)N1CCN(C(=O)C2CCN(S(=O)(=O)c3cc(Cl)ccc3Cl)CC2)CC1,-5.0,-19.5,-143.0,0.5,51.4*,2.4*
COC(=O)c1ccccc1NC1=C/C(=N\S(=O)(=O)c2cccs2)c2ccccc2C1=O,-5.0,-18.3,82.9*,0.3,67.0*,0.2
CC(/C=C/c1ccccc1)NC(N)=O (centres undefined),0.0,10.2,60.9*,0.7,32.2,0.4
Cc1cccc(C)c1OCC(O)CN1CCC(CN2C(=O)c3cccc4cccc(c34)C2=O)CC1 (centres undefined),-2.6,.,57.9*,0.4,55.2*,0.4
CN1C2CCC1/C(=C\c1ccccc1)C(=O)/C2=C\c1ccccc1,-6.2,.,-124.2,0.6,40.3,2.2*
COc1ccc(C2/C(=C(/O)c3ccccc3)C(=O)C(=O)N2CCO)cc1 (centres undefined),-3.1,.,14.9,1,-1.0,0.9
CCn1c(=O)c(C(=O)NCc2cccnc2)c(O)c2ccccc21,0.3,-10.2,71.9*,0.7,27.5,0.3
COc1ccc(CCNC(=O)CCC(=O)Nc2nnc(C(C)C)s2)cc1OC,0.5,.,.,.,.,.
CC(C)(C)NC(=O)CN(C(=O)C1CSC(=O)C1)c1ccc2c(c1)OCCO2 (centres undefined),-1.3,9.0,-23.0,1.1,-7.4,1.2
COc1cc(/C=C2/C(=N)N3C=CSC3=NC2=O)ccc1OCCCOc1ccccc1C,-1.4,0.4,76.4*,0.9,8.1,0.2
Cc1ccc(NCCC#N)cc1C,-1.3,.,.,.,.,.
Cc1nc(CNS(=O)(=O)c2cc(C)c(C)cc2C)cs1,-1.4,-3.0,-61.7,0.1,87.2*,1.6
CCn1c(COc2ccccc2OC)nnc1SCC#N,0.0,2.0,-75.4,0.8,15.9,1.8
Cc1ccc(Oc2ncccc2/C=N/OCc2ccc(Cl)c(Cl)c2)cc1,0.9,.,-16.8,1.2,-15.4,1.2
C=CCn1c2ccccc2c2nnc(SC(CC)C(=O)Nc3sc4c(c3C#N)CCCC4)nc21 (centres undefined),0.1,.,72.6*,0.5,53.3*,0.3
O=C(N=C1SCC(=O)N1c1ccccc1)c1ccco1,-0.2,.,15.7,0.5,51.0*,0.8
CCCN(CCC)S(=O)(=O)c1ccc(C(=O)N2CCCc3ccccc32)cc1,0.8,2.8,85.8*,0.8,20.7,0.1
O=C(Nc1ccc(-c2noc(CCc3ccccc3)n2)cc1)c1cccnc1,-3.8,-12.0,54.6*,0.7,27.4,0.5
CCOc1ccc(NS(=O)(=O)c2cc(NC(=O)c3cccc(C)c3)ccc2Cl)cc1,-3.3,.,.,.,.,.
CCC(C)n1c(SCc2ccc([N+](=O)[O-])cc2)nc2ccsc2c1=O (centres undefined),2.7,.,.,.,.,.
COC(=O)c1cn(NC(=O)Cc2cccc(OC)c2)c(=O)c2ccccc12,-1.4,.,.,.,.,.
O=C(Nc1ccc(Cl)c(S(=O)(=O)N2CCOCC2)c1)c1ccccc1-c1ccc(C(F)(F)F)cc1,-2.8,.,.,.,.,.
O=S(=O)(c1ccccc1)c1nc(-c2ccco2)oc1NCc1ccco1,-1.1,-1.4,29.3,0.5,47.2,0.7
CCOCCCNC(=O)C(C)NS(=O)(=O)c1ccc(C)cc1 (centres undefined),-0.8,0.4,-4.2,1,1.7,1
SMILES,MRP-1 activ,MRP reversal,CYP2C9 inhib,CYP2C19 act,CYP2C19 inh,CYP2C9 activ
COc1ccc2c(c1)c(=O)oc1cc(OCC(=O)N3CCC(C)CC3)ccc12,-3.3,7.0,47.7,0,98.9*,0.5
O=C(CCCn1c(=S)[nH]c2ccc(Br)cc2c1=O)N1CCN(c2ccccn2)CC1,-2.1,-17.6,55.3*,0.3,70.0*,0.4
CCOC(=O)Cn1c(=O)oc2cc(S(=O)(=O)Nc3c(C)cc(C)cc3C)ccc21,-3.0,-11.6,17.7,0.7,25.1,0.8
COCCCNc1oc(COc2ccc(Cl)cc2Cl)nc1C#N,-3.9,-16.6,94.4*,0,99.1*,0.1
O=S(=O)(/N=C(\c1ccccc1F)N1CCCCC1)c1ccccc1,-1.2,.,.,.,.,.
COCc1cc(C)nc(SCC(=O)N2CCC(C)CC2)c1C#N,-0.9,2.8,7.1,0.5,48.7,0.9

# Screening results: PubChem BioAssay, several laboratories
